Source: PubChem BioAssay
12-LOX inh = ALOX12 (human) lipoxygenase inhibition; AID 1671190; 580,000 compounds, 1.1% hits; Potency, µM (titrated, usually from 108 µM), hits mostly inhibitors; purified 12hLO, xylenol orange hydroperoxide absorbance
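Purified human 12hLO (150 nM final) in 25 mM Hepes, 0.01% Triton X-100, pH 7.0 was preincubated 15 min at room temperature with compound. Then 40 uM arachidonic acid was added, 30 min. Hydroperoxide was read by Fe-XO absorbance ratio 573/405 nm.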
JMJD2A Tudor = inhibitors of human JMJD2A Tudor domain. 390,000 compounds, 4.4% hits. Potency, µM (titrated, usually from 114 µM), actives largely listed as inhibitors. AlphaScreen JMJD2A-Tudor / H3K4me3 peptide binding. AID 504339; also: nearly all actives have a fitted effect of over 50% in size
HP1b binding inh = inhibitors of HP1-beta chromodomain binding to methylated histone tails. 390,000 compounds, 0.56% hits. P83916. AlphaScreen HP1-beta / biotin-H3K9me3 peptide binding. Potency, µM (series often up to 114 µM), most hits filed as inhibitors; also: nearly all actives have a fitted effect of over 70% in size
Target sequence (P83916 whole entry, looked up): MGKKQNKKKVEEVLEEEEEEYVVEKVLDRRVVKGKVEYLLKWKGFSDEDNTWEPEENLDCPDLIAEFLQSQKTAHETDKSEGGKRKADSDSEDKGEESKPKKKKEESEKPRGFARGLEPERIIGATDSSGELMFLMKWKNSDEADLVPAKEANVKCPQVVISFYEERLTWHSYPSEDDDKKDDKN
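HP1-beta protein (50 nM final) preincubated 30 min at room temperature with biotinylated H3(1-18)K9me3 peptide (50 nM) in PBS pH 7.4, 0.01% Tween-20, then compound added for 30 min. AlphaScreen streptavidin donor/nickel chelate acceptor beads (10 ug/mL final), 30 min dark, luminescence read.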
G9a block = blocks human histone lysine methyltransferase G9a; Q96KQ7; Potency, µM (titrated, usually from 102 µM), most hits filed as inhibitors; G9a H3K9 monomethylation, AlphaScreen, 2 h; 350,000 compounds, 8.8% hits; AID 504332; also: nearly all actives have a fitted effect of over 75% in size
Target sequence (Q96KQ7 913-1193 limits assumed): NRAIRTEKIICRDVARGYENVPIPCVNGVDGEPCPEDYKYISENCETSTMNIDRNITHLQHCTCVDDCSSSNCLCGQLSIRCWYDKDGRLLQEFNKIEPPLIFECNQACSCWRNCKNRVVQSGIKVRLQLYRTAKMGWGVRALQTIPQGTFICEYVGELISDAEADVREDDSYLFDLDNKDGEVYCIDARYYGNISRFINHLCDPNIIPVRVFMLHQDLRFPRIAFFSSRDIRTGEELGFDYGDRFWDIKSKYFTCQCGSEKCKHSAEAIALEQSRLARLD
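AlphaScreen detection with an anti-monomethyl H3K9 antibody quantified product after a 2 h room-temperature reaction containing 500 nM biotinylated H3K9 peptide, 20 µM SAM and 20 nM enzyme, which had been preincubated 15 min with compound.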
BAZ2B block = blocks human BAZ2B. Q9UIF8. AlphaScreen BAZ2B-H3K14Ac peptide displacement. Potency, µM (series often up to 114 µM), hits mostly inhibitors. 360,000 compounds, 4.4% hits; also: nearly all actives have a fitted effect of over 60% in size
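AlphaScreen displacement: compounds (up to 110uM) incubated 30 min at room temperature with a preformed 50 nM BAZ2B/50 nM biotinylated H3K14Ac peptide complex in PBS pH 7.4 with Tween-20. Donor and acceptor beads at 10 ug/mL final added, 20 min light-protected before reading.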
PLK1 PBD inh = blocks phosphopeptide binding to human PLK1 polo-box domain; P53350; Plk1 PBD binding of FITC phosphopeptide, fluorescence polarization; Potency, µM, actives largely listed as inhibitors; 360,000 compounds, 2.8% hits; AID 720504; also: series mostly up to about 57 µM; nearly all actives have a fitted effect of over 65% in size
Large screens that a line does not name were inactive. In the library only some 9% were active in any assay of this set; here they are far more common. Calls follow the shape of the dose curve; as a rule, active = well fitted curve in the direction sought with a large enough effect; inconclusive = small, poorly fitted or top-dose-only effect, or another doubt; inactive = no such curve, though single readings can be large; an effect the other way counts as inactive or inconclusive.

N=c1c2c(ncn1-c1ccccc1)Oc1ccc3ccccc3c1C2c1ccc2c(c1)OCO2 (configuration not stated)	JMJD2A Tudor 45µM (no result: 12-LOX inh, HP1b binding inh, G9a block, BAZ2B block, PLK1 PBD inh)
COc1ccccc1N1CCN(C(=O)c2ccco2)CC1	none
CNCc1ccncc1	12-LOX inh 0.33µM (no result: JMJD2A Tudor, HP1b binding inh, G9a block, BAZ2B block, PLK1 PBD inh)
CCOC(=O)N1CCN(C(=O)CNC2CCCCCCC2)CC1	JMJD2A Tudor 31.6µM, G9a block 31.6µM, BAZ2B block 50.1µM
CCN(CC)CCCNC(=O)C(C)Sc1nc(-c2ccccc2)cc(C(F)(F)F)n1 (configuration not stated)	none (no result: G9a block)
Cc1cc(-c2n[nH]c(=S)n2/N=C/c2cccs2)n[nH]1	12-LOX inh inconclusive, JMJD2A Tudor 6.3µM, G9a block 0.35µM
CN(C)c1oc(-c2ccccc2Cl)nc1S(=O)(=O)c1ccccc1	12-LOX inh inconclusive, JMJD2A Tudor inconclusive, G9a block 79µM, BAZ2B block inconclusive
CCc1noc(C)c1C(=O)Nc1nc2ccc(S(C)(=O)=O)cc2s1	G9a block 50µM
O=C(CCNC(=O)c1ccc(Cl)cc1)Nc1ccc(Cl)cc1F	none
Cc1ccc(C(=O)/C=C\C(=O)c2ccc(C)cc2)cc1	12-LOX inh inconclusive, G9a block 1.6µM, PLK1 PBD inh 6.7µM
COC(=O)c1cc(=O)n(Cc2ccco2)c(=Nc2ccccc2)s1	none (no result: JMJD2A Tudor, HP1b binding inh, G9a block, BAZ2B block, PLK1 PBD inh)
Cc1cc(OCCN2CCCCC2)nc2ccccc12	12-LOX inh inconclusive, JMJD2A Tudor inconclusive
COCCn1c(C)cc(/C=C2\NC(=S)N(C)C2=O)c1C	12-LOX inh inconclusive, HP1b binding inh inconclusive, G9a block 10µM, BAZ2B block 50µM
Oc1c(C(c2ccccn2)N2CCCCC2)cc(Cl)c2cccnc12 (configuration not stated)	12-LOX inh inconclusive, JMJD2A Tudor 22µM, HP1b binding inh inconclusive, G9a block 7.1µM, BAZ2B block 7.9µM, PLK1 PBD inh 30µM
CCOc1cc(CNc2cccc3ccccc23)cc(Br)c1OCC(=O)NC(C)(C)C	none (no result: 12-LOX inh)
CCN1CCN(c2ccc(S(=O)(=O)N3CCOCC3)cc2NC(=O)/C=C/c2ccc(OC)c(OC)c2)CC1	12-LOX inh inconclusive, G9a block 14.1µM
O=C(NC(=S)Nc1cccc2ncccc12)c1cccs1	G9a block 50µM
Cc1cc(C(=O)CSC(C)c2nc3ccccc3c(=O)[nH]2)c(C)n1C (configuration not stated)	12-LOX inh inconclusive, G9a block 50µM
COCc1cc(C)n(CC(=O)Nc2ccc(Cl)cc2Cl)c(=O)c1C#N	none
COc1ccc(/C=C/C(=O)Nc2sc(C)c(C)c2C(=O)O)cc1	12-LOX inh inconclusive, JMJD2A Tudor inconclusive (no result: PLK1 PBD inh)
COc1cc(S(=O)(=O)N2CCOCC2)ccc1NC(=O)CSc1nnc(N)s1	G9a block 44.7µM
Cc1ccccc1NC(=O)c1sc2nc3c(cc2c1N)CN(Cc1ccccc1)CC3	G9a block inconclusive (no result: PLK1 PBD inh)
COC(=O)Nc1ccc(S(=O)(=O)N2CCC(C)CC2)cc1	none
Fc1ccc2c(c1)c1n[nH]c(=S)nc1n2CCc1ccccc1	12-LOX inh inconclusive, PLK1 PBD inh 21µM
O=C(Cn1c(=O)n2nc(-c3cccc(F)c3)nc2c2ccccc21)N1CCN(c2ccc(F)cc2)CC1	none (no result: PLK1 PBD inh)
Cc1ccc(C)c(NNC(=O)C(=O)NNc2cc(C)ccc2C)c1	JMJD2A Tudor inconclusive, G9a block 28.2µM
Cc1c(CN2CCC(CO)(CCOc3ccccc3)CC2)[nH]c2c(Cl)cccc12	12-LOX inh inconclusive, G9a block 50.1µM, BAZ2B block inconclusive
COc1ccc(NC(=O)Nc2cccc(C)n2)c(OC)c1	none
COc1ccc(CNC[C@H]2Cn3c(-c4ccc(Cl)cc4)cnc3CO2)cc1	12-LOX inh 45µM (no result: JMJD2A Tudor, HP1b binding inh, G9a block, BAZ2B block, PLK1 PBD inh)
Fc1ccc(F)c(C2=NNC(=NCC3CCCO3)SC2)c1 (configuration not stated)	12-LOX inh inconclusive, G9a block inconclusive, BAZ2B block inconclusive
COc1cccc(NC(=O)c2ccc3c(c2)C(=O)N(CC2CCCO2)C3=O)c1 (configuration not stated)	none
N#Cc1ccc(OCC(=O)Nc2nc(-c3cccnc3)cs2)cc1	none
CCn1cc2nc(SCc3cccc(Cl)c3)n(Cc3ccc(C)cc3)c(=O)c2n1	none (no result: PLK1 PBD inh)
FC(F)(F)c1ccccc1N/N=C/c1cccnc1	12-LOX inh inconclusive, G9a block inconclusive
O=C(NCc1nnc(SCC(=O)N2CCc3ccccc32)o1)c1ccco1	none (no result: BAZ2B block)
CCn1c(C)c2c(C)nnc(C)c2c1C	none
CC(=O)N(Cc1ccccc1)Cc1nc2sc(C)c(C)c2c(=O)[nH]1	none (no result: G9a block)
Cc1sc(NC(=O)Nc2ccccc2)c(C(N)=O)c1C	12-LOX inh inconclusive, HP1b binding inh inconclusive, G9a block 8.9µM
COc1cc(OC)c(/C=N/NC(=O)c2ccc(NC(C)=O)cc2)cc1Br	none
N#C/C(=C\c1ccc(-c2ccc(C(=O)O)cc2)o1)C(=O)Nc1ccccc1C(=O)O	12-LOX inh inconclusive, JMJD2A Tudor 79.4µM, G9a block inconclusive, BAZ2B block inconclusive (no result: PLK1 PBD inh)
Clc1ccc(NCc2nnc3n2CCCCC3)cc1	12-LOX inh inconclusive
Cc1ccc(Nc2nnns2)cc1	12-LOX inh inconclusive, HP1b binding inh inconclusive, G9a block 5.6µM, PLK1 PBD inh 24µM
Cc1ccc(NC(=O)N2CCc3ccccc32)cc1C	none
CCOC(=O)C(=O)N1CCN(c2nc(-c3ccc(Cl)cc3)cs2)CC1	HP1b binding inh inconclusive, G9a block 40µM, BAZ2B block inconclusive
